Measurements taken from paper PMC9911399, “Two distinct binding modes provide the RNA-binding protein RbFox with extraordinary sequence specificity”.
Residue numbers refer to the chain shown, from its start. The full ranking holds about 16,000 sequences; the median of “ka relative to ugcaugu” is about 0.096, and the highest 2% start at about 0.35. The entries come from a sample that favours the highest values as a whole.

T1: RBFOX1 RRM RbFoxmut (Fox-RRM*) (Homo sapiens, UniProt Q9NWB1 109-208, R118D;E147R;N151S;E152T)
T1 sequence: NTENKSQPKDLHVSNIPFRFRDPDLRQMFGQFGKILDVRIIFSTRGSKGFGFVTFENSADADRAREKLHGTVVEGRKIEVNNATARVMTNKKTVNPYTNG

B1: UACUCAU (DNA:RNA)
RNA: GGGAGACCGGAAUUCAGAUUGUCCUACUCAUUUAAAUCCCGUCGUAGCCACCA
DNA 1: CAATCTGAATTCCGGTCTCCC
DNA 2: TGGTGGCTACGACGGGATT
B2: CUACUCU (DNA:RNA)
RNA: B1 RNA with U25C, A26U, C27A, U28C, C29U, A30C
DNA 1: CAATCTGAATTCCGGTCTCCC
DNA 2: TGGTGGCTACGACGGGATT
B3: ACAGGAC (DNA:RNA)
RNA: B1 RNA with U25A, A26C, C27A, U28G, C29G, U31C
DNA 1: CAATCTGAATTCCGGTCTCCC
DNA 2: TGGTGGCTACGACGGGATT
B4: GGGAGUU (DNA:RNA)
RNA: B1 RNA with U25G, A26G, C27G, U28A, C29G, A30U
DNA 1: CAATCTGAATTCCGGTCTCCC
DNA 2: TGGTGGCTACGACGGGATT
B5: CUCGGGU (DNA:RNA)
RNA: B1 RNA with U25C, A26U, U28G, C29G, A30G
DNA 1: CAATCTGAATTCCGGTCTCCC
DNA 2: TGGTGGCTACGACGGGATT
B6: AACUACA (DNA:RNA)
RNA: B1 RNA with U25A, C29A, A30C, U31A
DNA 1: CAATCTGAATTCCGGTCTCCC
DNA 2: TGGTGGCTACGACGGGATT
B7: GCUCAGC (DNA:RNA)
RNA: GGGAGACCGGAAUUCAGAUUGUCCGCUCAGCUUAAAUCCCGUCGUAGCCACCA
DNA 1: CAATCTGAATTCCGGTCTCCC
DNA 2: TGGTGGCTACGACGGGATT
B8: GUCGGGU (DNA:RNA)
RNA: B7 RNA with C26U, U27C, C28G, A29G, C31U
DNA 1: CAATCTGAATTCCGGTCTCCC
DNA 2: TGGTGGCTACGACGGGATT
B9: GGGUUUG (DNA:RNA)
RNA: B7 RNA with C26G, U27G, C28U, A29U, G30U, C31G
DNA 1: CAATCTGAATTCCGGTCTCCC
DNA 2: TGGTGGCTACGACGGGATT
B10: GGGUUGU (DNA:RNA)
RNA: B7 RNA with C26G, U27G, C28U, A29U, C31U
DNA 1: CAATCTGAATTCCGGTCTCCC
DNA 2: TGGTGGCTACGACGGGATT
B11: GGGUUUU (DNA:RNA)
RNA: B1 RNA with U25G, A26G, C27G, C29U, A30U
DNA 1: CAATCTGAATTCCGGTCTCCC
DNA 2: TGGTGGCTACGACGGGATT
B12: GUCCGGG (DNA:RNA)
RNA: B7 RNA with C26U, U27C, A29G, C31G
DNA 1: CAATCTGAATTCCGGTCTCCC
DNA 2: TGGTGGCTACGACGGGATT
B13: GGGGGGU (DNA:RNA)
RNA: B7 RNA with C26G, U27G, C28G, A29G, C31U
DNA 1: CAATCTGAATTCCGGTCTCCC
DNA 2: TGGTGGCTACGACGGGATT
B14: AAGCAAG (DNA:RNA)
RNA: B7 RNA with G25A, C26A, U27G, G30A, C31G
DNA 1: CAATCTGAATTCCGGTCTCCC
DNA 2: TGGTGGCTACGACGGGATT
B15: UGCCAGG (DNA:RNA)
RNA: B7 RNA with G25U, C26G, U27C, C31G
DNA 1: CAATCTGAATTCCGGTCTCCC
DNA 2: TGGTGGCTACGACGGGATT
B16: UCCCAGC (DNA:RNA)
RNA: B7 RNA with G25U, U27C
DNA 1: CAATCTGAATTCCGGTCTCCC
DNA 2: TGGTGGCTACGACGGGATT
B17: AAUUCGA (DNA:RNA)
RNA: B1 RNA with U25A, C27U, A30G, U31A
DNA 1: CAATCTGAATTCCGGTCTCCC
DNA 2: TGGTGGCTACGACGGGATT
B18: GGUACUG (DNA:RNA)
RNA: B7 RNA with C26G, C28A, A29C, G30U, C31G
DNA 1: CAATCTGAATTCCGGTCTCCC
DNA 2: TGGTGGCTACGACGGGATT
B19: CCGCAUC (DNA:RNA)
RNA: B7 RNA with G25C, U27G, G30U
DNA 1: CAATCTGAATTCCGGTCTCCC
DNA 2: TGGTGGCTACGACGGGATT
B20: GCAUCUC (DNA:RNA)
RNA: B7 RNA with U27A, C28U, A29C, G30U
DNA 1: CAATCTGAATTCCGGTCTCCC
DNA 2: TGGTGGCTACGACGGGATT
B21: GCGCAUC (DNA:RNA)
RNA: B7 RNA with U27G, G30U
DNA 1: CAATCTGAATTCCGGTCTCCC
DNA 2: TGGTGGCTACGACGGGATT
B22: CGCAUCU (DNA:RNA)
RNA: B1 RNA with U25C, A26G, U28A, C29U, A30C
DNA 1: CAATCTGAATTCCGGTCTCCC
DNA 2: TGGTGGCTACGACGGGATT
B23: GCAUAUC (DNA:RNA)
RNA: B7 RNA with U27A, C28U, G30U
DNA 1: CAATCTGAATTCCGGTCTCCC
DNA 2: TGGTGGCTACGACGGGATT
B24: GCAUCUU (DNA:RNA)
RNA: B1 RNA with U25G, A26C, C27A, A30U
DNA 1: CAATCTGAATTCCGGTCTCCC
DNA 2: TGGTGGCTACGACGGGATT

Target: T1, RBFOX1 RRM RbFoxmut (Fox-RRM*)
Experiment: EMSA; HiTS-Eq, 1 nM pool, 10 min; buffer printed only for the single-RNA assays: 10 mM Tris pH 7.5, 150 mM NaCl, 3.4 mM EDTA, 0.001% NP-40, 30 C
Conditions: tags: His6 N-terminal (pET28a); label: 5' 32P
Method in brief: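 Purified RbFox RRM (wild type or mutant) was equilibrated for 10 min in 50 µL with 1 nM of a 5′-radiolabelled pool of RNA with 7 randomized nucleotides, its flanks annealed to DNA oligonucleotides, across increasing protein concentrations. Free RNA was separated by 8% native PAGE, excised, reverse-transcribed, PCR-barcoded and sequenced on an Illumina HiSeq 2500. Relative association constants came from read-count changes of each variant against the control reaction, normalised to the cognate motif.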

Binder	binding signal
B1	0.0982 KA relative to UGCAUGU
B2	0.0641 KA relative to UGCAUGU
B3	0.0906 KA relative to UGCAUGU
B4	0.09 KA relative to UGCAUGU
B5	0.0903 KA relative to UGCAUGU
B6	0.121 KA relative to UGCAUGU
B7	0.0895 KA relative to UGCAUGU
B8	0.132 KA relative to UGCAUGU
B9	0.741 KA relative to UGCAUGU
B10	0.448 KA relative to UGCAUGU
B11	0.0749 KA relative to UGCAUGU
B12	0.0861 KA relative to UGCAUGU
B13	0.0952 KA relative to UGCAUGU
B14	0.103 KA relative to UGCAUGU
B15	0.0858 KA relative to UGCAUGU
B16	0.1 KA relative to UGCAUGU
B17	0.0737 KA relative to UGCAUGU
B18	0.112 KA relative to UGCAUGU
B19	0.258 KA relative to UGCAUGU
B20	0.135 KA relative to UGCAUGU
B21	0.49 KA relative to UGCAUGU
B22	0.395 KA relative to UGCAUGU
B23	0.073 KA relative to UGCAUGU
B24	0.33 KA relative to UGCAUGU
